Laboratory results taken from the supplement of paper PMC3334620.
Whole data set: some 33,000 sequences, median “E-score (-0.5 to 0.5)” near -0.015, cut for the highest 2% near 0.3. This excerpt belongs to a sample that is enriched for the highest values.

What follows are sequences tested against T1, Abf1 (UniProt P14164) (assay: PBM E-score (8-mer binding enrichment) (E-score (-0.5 to 0.5)); higher = stronger / more preferred TF binding). Conditions: protein concentration: 200 nM; construct: GST-full length.
T1 sequence: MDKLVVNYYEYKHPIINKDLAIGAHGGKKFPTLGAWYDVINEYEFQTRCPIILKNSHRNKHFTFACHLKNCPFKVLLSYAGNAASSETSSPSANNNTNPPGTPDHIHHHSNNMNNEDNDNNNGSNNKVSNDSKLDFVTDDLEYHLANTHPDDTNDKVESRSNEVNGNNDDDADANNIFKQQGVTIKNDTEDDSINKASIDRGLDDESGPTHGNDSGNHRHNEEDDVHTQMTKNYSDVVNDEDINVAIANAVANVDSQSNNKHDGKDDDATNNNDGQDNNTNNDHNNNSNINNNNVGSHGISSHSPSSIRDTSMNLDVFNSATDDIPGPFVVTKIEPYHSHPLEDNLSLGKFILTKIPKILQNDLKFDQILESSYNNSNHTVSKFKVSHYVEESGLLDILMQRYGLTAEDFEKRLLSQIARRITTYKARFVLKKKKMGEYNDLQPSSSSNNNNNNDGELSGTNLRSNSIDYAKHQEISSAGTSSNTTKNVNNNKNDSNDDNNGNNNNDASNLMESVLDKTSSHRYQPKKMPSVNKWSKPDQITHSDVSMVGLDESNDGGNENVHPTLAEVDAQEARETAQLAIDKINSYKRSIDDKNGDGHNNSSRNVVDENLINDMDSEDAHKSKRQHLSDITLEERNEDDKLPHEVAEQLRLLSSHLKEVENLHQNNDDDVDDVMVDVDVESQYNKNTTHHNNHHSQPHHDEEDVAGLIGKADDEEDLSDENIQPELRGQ
Procedure: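 Universal 'all 10-mer' protein binding microarrays (Agilent AMADID 015681) probed with GST-tagged S. cerevisiae TFs (full-length or DBD) made by in vitro transcription/translation (PURExpress), about 100-200 nM. Bound TF was detected with fluorescent anti-GST. Each ungapped 8-mer (which stands for itself and its reverse complement) is scored by the PBM enrichment score (E-score), a modified Wilcoxon-Mann-Whitney statistic from -0.5 to +0.5, computed with the Universal PBM Analysis Suite. Scale: above 0.35 generally sequence-specific binding.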

Sequence	PBM E-score
GAACGATC	0.298
GCCCTACC	-0.149
ATCATAAA	0.303
CGTAGAAC	0.118
CATGACAA	0.238
CGCATATC	0.239
TAAGATCA	0.314
TGATGACA	0.376
CGACACGC	0.0501
CATAAACG	0.22
CGGGCACC	-0.0646
AGACGAAG	0.135
AGAGCGTC	0.0295
AATACGAA	0.337
AAGTCACA	0.125
AATCATGA	0.274
GATACGGA	0.279
TCGTCTAA	0.298
AGATGCTC	0.0161
AGACTTCA	-0.0675
GGAGAGCA	-0.253
ATAGTGGG	-0.075
CCGTACGA	0.451
GAGATCGC	0.164
CTCACTTC	-0.0359

Sequence	PBM E-score
GTCTAAAC	0.00585
AGACGACC	0.0722
ACGGCGAA	0.343
CGTTAGTC	0.00116
CCTGTCTC	-0.123
AAAGGATT	-0.105
AAATGATG	0.318
AATCGTAG	0.197
AAATCAAT	0.142
ACTTGAAT	0.0842
CATGATGC	0.123
GTATGACA	0.176
TCGACAAA	-0.0435
CAGTACAA	0.0284
AATAGTGG	0.0153
CGTGCGAG	0.137
AGCGTGCA	0.0338
AGATTCCC	-0.0908
AACGATAC	0.32
CAGTAATC	-0.00799
CTGTGCAA	0.0274
GACTGCGA	-0.206
ATGCAGCG	-0.174
CGAGACTC	0.0667
GAAATCAA	0.0471

Sequence	PBM E-score
ACGACGAC	0.292
AGATATCA	0.3
CGGCGTCA	-0.103
ACGAAGAC	0.308
ATGACATG	0.358
TGTAACAA	0.0346
AGTGTGGA	-0.0464
CGCCGTCA	0.199
ATTCACGA	0.235
ATCGTGCG	0.366
CTCTATAC	0.116
AATAAATT	0.313
CTCGTGAA	0.224
CCGCGACG	0.32
AGCTACCC	-0.0429
GCGTGAGA	0.168
GTAAGAAA	0.176
GTGATCCA	0.132
CCTACGTC	0.0219
CCGGGTGA	0.12
AATTGTCC	-0.0973
TACGACAA	0.298
CCGTACGG	0.29
AGATGATC	0.176
CTGATCAA	-0.114

Sequence	PBM E-score
AGATGCAT	-0.058
GATCCTGC	0.0793
CGTGACGC	0.152
AATGCCAG	-0.155
TCATATCA	0.315
AAGACAAC	0.0616
CCACCTGA	-0.0561
GCGACGAA	0.313
GATGGTGA	0.0135
ACAGATTG	-0.0933
ATGATAGC	0.24
GCTGGAGA	-0.0857
AGGTATAG	-0.1
AACGATAG	0.265
CATATTAA	0.315
CCGCATTC	0.00443
CGGTACGA	0.291
AGAAGTGA	0.243
GCTAGTAC	0.0984
CGTATCAG	0.0845
AATACTAT	-0.00924
ACGGACGA	0.263
TATTATAA	0.121
CATACGGA	0.295
AGTACGAT	0.106

Sequence	PBM E-score
ACATTGGG	-0.0776
GAGTATCC	0.0845
TCTTATCA	0.316
GAATCGTC	0.239
ACTAAGTG	0.108
ATGATAAG	0.291
AAGTGACC	0.252
ACGAACGT	0.289
GCGGCGAA	-0.106
CCACCTAC	-0.011
ATGACAAG	0.282
AATGACAG	0.16
GCGACTAC	-0.134
AGTCACTC	0.232
AAGCGCCA	-0.247
TAATATTA	0.361
AGTTATCG	0.223
CATTGGTC	-0.0867
AGTGACAT	0.43
GCGTCGAA	0.0222
ATCACGGC	0.35
GTGATTAA	0.249
ACTCCCAT	-0.029
CAAGAACG	0.123
AACACTCC	-0.121

Sequence	PBM E-score
ATCACTTA	0.355
ATCATACG	0.315
CTATGGGA	-0.0561
GGGTTATA	-0.105
ATGCTAAA	0.0969
CGTATCAA	0.343
GAGAGGAC	-0.077
AAGTGTTC	-0.0135
AAAGAAGG	-0.118
GCGGTTTA	-0.161
CCGCGAAC	0.00614
GGCGATCA	-0.0321
GCGACAGA	-0.0736
CGACGACA	0.311
AAACGACT	0.152
TCGTGTCA	0.326
TCGCACGA	0.317
CAGTGATC	0.366
ACGATGCG	0.07
ACGACAAT	0.329
GGCGGAGA	-0.00874
TAGTGAAA	-0.0802
TCCTACGA	0.347
AGAGTGGC	-0.251
ATATCATC	0.408

Sequence	PBM E-score
GAAGTGAC	0.411
AGCCTGAG	-0.27
ATGACATA	0.401
CAAATCCC	-0.184
GATACGAA	0.309
TAATCGGA	0.0729
CCGACAGA	-0.00185
AATCCAGT	0.0412
GACGAGTC	0.241
ACGTGATA	0.318
GATAGCCA	-0.0722
CATCGTGA	0.135
TAGTGATA	0.433
GGACGTAC	-0.0265
ACGCACAC	0.0964
CGCCTGTA	-0.234
ATCGACTA	0.029
AACAGTAT	0.0291
ACTGGAGA	-0.174
GTGATGTA	0.399
GTCCCAAC	0.0207
ATTAAGCC	0.0493
ATCACTGC	0.32
ACGGGCGA	-0.00147
AAAGAACT	0.0334

Sequence	PBM E-score
GATAAATA	0.257
AATGACCA	0.256
AACGTGAA	0.057
ACGGAGGG	0.0212
GGGTACGA	0.0568
GGATCACA	0.00896
ACCGTATA	0.384
GGATGACA	0.253
ACGAAGAA	0.288
ACTTTGTC	0.217
GTTCACTA	0.115
ATGGACTC	-0.134
CATTTATC	0.222
ATGATGCA	0.309
AGTTCTTC	-0.0427
TGATATAA	0.281
AAGCCGTA	0.193
AGCGTTTA	-0.153
AAGAGAGT	-0.24
AACCGATT	0.0401
ATTTATCG	0.222
ATGGAAAA	0.177
ATGTCAGC	0.0322
CATTCGTC	0.222
CGTTACAA	0.195

Sequence	PBM E-score
AAGAATGA	0.293
CATCGTGG	0.0192
GAGTATAC	0.0804
CAACTGGA	-0.182
AAATCACG	0.284
ATGTCATC	0.394
ACTAGTGC	0.104
GAACAGTC	-0.0496
AGTCGTGA	0.249
AAAGATCA	0.164
CTTAGTGA	0.305
CTTGTCAA	0.0838
ACCAAGAA	-0.00575
CATTAGTC	-0.14
GACGGGAA	0.098
ACTAAAAG	0.0434
TGAATTCA	0.171
GGACGATA	0.268
GCGAGTGA	0.137
CTTACGAA	0.216
GACATCAA	0.178
CATTAGGC	0.0172
